Measured values published in article PMC7862700, “An all-to-all approach to the identification of sequence-specific readers for epigenetic DNA modifications on cytosine”.

Legend:
Experiment in all cases: DAPPL (digital affinity profiling via proximity ligation, sequencing); 10 mM Tris-HCl pH 7.5, 50 mM NaCl, 1 mM DTT, 4% glycerol, room temperature, 30 min; GST-TFs on glutathione beads, 16-mer random dsDNA library, 0.1% formaldehyde crosslink after washing; high values mean tight binding
Settings in all cases: protein: recombinant; tags: N-terminal GST; dsDNA, one strand shown
FEV = target: T1, FEV (Homo sapiens, UniProt Q99581 1-238)
T1 sequence: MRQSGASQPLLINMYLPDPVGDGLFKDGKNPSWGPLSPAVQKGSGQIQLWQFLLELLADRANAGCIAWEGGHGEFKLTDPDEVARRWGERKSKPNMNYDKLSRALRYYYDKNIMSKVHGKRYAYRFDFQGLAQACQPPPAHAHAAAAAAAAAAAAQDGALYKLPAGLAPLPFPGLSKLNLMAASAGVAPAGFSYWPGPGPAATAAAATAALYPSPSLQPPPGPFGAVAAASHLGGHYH
Method in brief: (§1)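 A tag-only sample was pooled with DNA-barcoded human transcription factors that had been expressed in yeast as GST fusions and captured on glutathione beads. The pools were incubated for 30 min at room temperature with 200 nmole of a random double-stranded 16-mer DNA library in Tris/NaCl/DTT/glycerol buffer, then washed, crosslinked with 0.1% formaldehyde, proximity-ligated (BsaI/T4 ligase, 1 h, 37 °C), PCR-amplified and sequenced on an Illumina NextSeq500. Binding signal is each hexamer's read frequency for a factor divided by its frequency for the tag-only sample.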

ETV5 = ETV5 (Homo sapiens, UniProt P41161 1-510)
Method in brief: as §1

SPIC = target: T2, SPIC (Homo sapiens, UniProt Q8N5J4 1-248)
T2 sequence: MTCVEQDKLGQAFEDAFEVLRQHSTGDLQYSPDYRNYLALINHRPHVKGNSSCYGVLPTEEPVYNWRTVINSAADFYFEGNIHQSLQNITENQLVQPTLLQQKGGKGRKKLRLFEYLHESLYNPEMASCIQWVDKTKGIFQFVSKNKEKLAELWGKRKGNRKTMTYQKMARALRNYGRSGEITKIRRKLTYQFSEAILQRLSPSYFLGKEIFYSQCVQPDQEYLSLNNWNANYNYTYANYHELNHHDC
Method in brief: as §1

ELF4 = ELF4 (Homo sapiens, UniProt Q99607 1-663)
Method in brief: as §1

ELK4 = target: T3, ELK4 (Homo sapiens, UniProt P28324-2 1-405)
T3 sequence: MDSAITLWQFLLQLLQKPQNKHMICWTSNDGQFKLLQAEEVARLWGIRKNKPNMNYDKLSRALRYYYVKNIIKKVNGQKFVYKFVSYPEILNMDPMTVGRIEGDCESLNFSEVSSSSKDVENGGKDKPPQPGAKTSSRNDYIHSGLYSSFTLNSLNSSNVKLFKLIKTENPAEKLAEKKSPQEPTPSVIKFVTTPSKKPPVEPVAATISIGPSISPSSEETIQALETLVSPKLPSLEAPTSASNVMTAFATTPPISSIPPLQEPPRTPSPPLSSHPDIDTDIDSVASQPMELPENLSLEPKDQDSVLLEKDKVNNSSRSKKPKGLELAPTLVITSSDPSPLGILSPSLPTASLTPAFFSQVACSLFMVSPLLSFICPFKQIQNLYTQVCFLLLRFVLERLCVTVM
Method in brief: as §1

ETV2 = target: T4, ETV2 (Homo sapiens, UniProt O00321 1-342)
T4 sequence: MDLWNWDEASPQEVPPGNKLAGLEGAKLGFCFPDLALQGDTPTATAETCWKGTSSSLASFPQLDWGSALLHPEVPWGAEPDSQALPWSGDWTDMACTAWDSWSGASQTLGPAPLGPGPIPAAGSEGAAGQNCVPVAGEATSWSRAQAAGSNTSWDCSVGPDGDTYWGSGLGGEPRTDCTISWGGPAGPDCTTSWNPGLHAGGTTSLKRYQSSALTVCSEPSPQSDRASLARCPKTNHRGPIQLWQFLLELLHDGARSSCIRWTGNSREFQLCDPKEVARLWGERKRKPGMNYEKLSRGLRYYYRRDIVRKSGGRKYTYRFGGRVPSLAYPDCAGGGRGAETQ
Method in brief: as §1

ELF3 = target: T5, ELF3 (Homo sapiens, UniProt P78545 1-371)
T5 sequence: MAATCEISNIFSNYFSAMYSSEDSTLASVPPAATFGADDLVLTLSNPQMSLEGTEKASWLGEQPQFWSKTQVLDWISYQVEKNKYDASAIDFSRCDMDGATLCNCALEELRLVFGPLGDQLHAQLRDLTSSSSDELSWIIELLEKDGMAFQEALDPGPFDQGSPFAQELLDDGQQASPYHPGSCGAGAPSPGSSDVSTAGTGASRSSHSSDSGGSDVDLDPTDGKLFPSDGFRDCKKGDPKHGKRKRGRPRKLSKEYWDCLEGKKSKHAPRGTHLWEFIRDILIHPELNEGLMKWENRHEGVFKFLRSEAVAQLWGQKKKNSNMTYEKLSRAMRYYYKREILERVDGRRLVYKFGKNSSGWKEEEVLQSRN
Method in brief: as §1

CRX = CRX (Homo sapiens, UniProt O43186 1-299)
Method in brief: as §1

ETV1 = ETV1 (Homo sapiens, UniProt P50549 1-477)
Method in brief: as §1

ERF = target: T6, ERF (Homo sapiens, UniProt P50548 1-548)
T6 sequence: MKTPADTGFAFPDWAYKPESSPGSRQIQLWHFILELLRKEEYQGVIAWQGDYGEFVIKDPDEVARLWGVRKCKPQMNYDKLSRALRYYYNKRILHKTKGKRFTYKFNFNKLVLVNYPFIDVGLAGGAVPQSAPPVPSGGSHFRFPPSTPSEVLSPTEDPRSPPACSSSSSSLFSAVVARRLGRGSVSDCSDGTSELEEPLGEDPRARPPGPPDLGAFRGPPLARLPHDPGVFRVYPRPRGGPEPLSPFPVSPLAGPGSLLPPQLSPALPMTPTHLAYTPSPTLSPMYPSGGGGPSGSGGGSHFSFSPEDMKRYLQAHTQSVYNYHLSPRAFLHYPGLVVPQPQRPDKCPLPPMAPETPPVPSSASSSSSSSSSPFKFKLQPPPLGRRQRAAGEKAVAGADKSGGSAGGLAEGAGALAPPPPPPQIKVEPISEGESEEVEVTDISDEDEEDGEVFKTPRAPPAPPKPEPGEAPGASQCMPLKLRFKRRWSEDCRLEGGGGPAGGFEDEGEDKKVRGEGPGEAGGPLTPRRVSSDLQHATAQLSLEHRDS
Method in brief: as §1

ETV3L = target: T7, ETV3L (Homo sapiens, UniProt Q6ZN32 1-361)
T7 sequence: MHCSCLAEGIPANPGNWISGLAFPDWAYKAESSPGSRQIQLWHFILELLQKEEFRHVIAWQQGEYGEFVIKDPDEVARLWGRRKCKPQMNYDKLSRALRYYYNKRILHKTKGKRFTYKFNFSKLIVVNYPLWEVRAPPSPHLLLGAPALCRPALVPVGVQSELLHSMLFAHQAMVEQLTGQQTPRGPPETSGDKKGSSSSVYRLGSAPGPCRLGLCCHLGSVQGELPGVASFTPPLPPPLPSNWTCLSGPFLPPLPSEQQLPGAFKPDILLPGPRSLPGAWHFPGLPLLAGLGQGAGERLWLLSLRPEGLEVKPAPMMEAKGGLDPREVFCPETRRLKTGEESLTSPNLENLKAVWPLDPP
Method in brief: as §1

ETS2 = target: T8, ETS2 (Homo sapiens, UniProt P15036 1-469)
T8 sequence: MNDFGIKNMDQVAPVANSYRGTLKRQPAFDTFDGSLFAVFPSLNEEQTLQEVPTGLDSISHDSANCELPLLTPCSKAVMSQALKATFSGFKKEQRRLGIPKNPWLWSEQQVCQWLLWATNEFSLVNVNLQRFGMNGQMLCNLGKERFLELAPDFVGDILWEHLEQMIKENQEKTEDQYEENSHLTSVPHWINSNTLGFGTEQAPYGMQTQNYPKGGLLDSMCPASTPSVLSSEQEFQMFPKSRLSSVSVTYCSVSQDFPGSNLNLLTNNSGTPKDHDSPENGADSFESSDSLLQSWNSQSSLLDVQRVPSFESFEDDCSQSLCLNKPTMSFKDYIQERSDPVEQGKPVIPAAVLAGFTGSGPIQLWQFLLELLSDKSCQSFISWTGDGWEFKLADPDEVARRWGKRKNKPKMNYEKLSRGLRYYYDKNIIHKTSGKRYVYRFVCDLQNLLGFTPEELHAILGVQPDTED
Method in brief: as §1

SPDEF = target: T9, SPDEF (Homo sapiens, UniProt O95238 1-335)
T9 sequence: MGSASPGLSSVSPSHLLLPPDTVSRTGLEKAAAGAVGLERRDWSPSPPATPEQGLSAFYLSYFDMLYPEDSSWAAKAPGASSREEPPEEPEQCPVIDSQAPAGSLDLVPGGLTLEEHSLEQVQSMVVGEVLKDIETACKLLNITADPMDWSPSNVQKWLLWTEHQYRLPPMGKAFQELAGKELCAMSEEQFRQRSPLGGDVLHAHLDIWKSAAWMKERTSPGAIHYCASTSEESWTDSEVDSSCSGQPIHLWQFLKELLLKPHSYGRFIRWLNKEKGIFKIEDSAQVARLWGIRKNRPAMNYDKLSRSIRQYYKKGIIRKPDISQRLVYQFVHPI
Method in brief: as §1

ETV7 = target: T10, ETV7 (Homo sapiens, UniProt Q9Y603 1-341)
T10 sequence: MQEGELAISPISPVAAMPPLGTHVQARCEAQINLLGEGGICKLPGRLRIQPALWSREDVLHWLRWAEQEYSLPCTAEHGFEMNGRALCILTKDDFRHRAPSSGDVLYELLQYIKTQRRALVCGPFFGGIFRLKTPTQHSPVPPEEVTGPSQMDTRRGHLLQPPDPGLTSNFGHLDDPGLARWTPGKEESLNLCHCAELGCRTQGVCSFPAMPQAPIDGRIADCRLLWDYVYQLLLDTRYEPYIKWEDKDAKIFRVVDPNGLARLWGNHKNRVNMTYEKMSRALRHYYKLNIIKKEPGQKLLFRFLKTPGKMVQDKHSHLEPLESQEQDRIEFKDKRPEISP
Method in brief: as §1

ELF5 = target: T11, ELF5 (Homo sapiens, UniProt Q9UKW6-2 1-255)
T11 sequence: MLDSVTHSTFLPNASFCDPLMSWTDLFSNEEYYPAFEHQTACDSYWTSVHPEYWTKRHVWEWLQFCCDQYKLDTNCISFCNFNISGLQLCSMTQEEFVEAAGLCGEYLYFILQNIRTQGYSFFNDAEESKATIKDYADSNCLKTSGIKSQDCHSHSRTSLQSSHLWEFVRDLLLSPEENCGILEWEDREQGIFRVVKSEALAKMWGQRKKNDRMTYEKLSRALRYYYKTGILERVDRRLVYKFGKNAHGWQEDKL
Method in brief: as §1

ETV3 = target: T12, ETV3 (Homo sapiens, UniProt P41162-2 1-143)
T12 sequence: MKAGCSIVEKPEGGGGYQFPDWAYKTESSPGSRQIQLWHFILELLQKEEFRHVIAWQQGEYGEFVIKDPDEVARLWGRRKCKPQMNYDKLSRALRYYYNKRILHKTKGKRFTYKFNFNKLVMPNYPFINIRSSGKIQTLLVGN
Method in brief: as §1

ETV6 = ETV6 (Homo sapiens, UniProt P41212 1-452)
Method in brief: as §1

Chain of ETV6 (P41212 whole entry): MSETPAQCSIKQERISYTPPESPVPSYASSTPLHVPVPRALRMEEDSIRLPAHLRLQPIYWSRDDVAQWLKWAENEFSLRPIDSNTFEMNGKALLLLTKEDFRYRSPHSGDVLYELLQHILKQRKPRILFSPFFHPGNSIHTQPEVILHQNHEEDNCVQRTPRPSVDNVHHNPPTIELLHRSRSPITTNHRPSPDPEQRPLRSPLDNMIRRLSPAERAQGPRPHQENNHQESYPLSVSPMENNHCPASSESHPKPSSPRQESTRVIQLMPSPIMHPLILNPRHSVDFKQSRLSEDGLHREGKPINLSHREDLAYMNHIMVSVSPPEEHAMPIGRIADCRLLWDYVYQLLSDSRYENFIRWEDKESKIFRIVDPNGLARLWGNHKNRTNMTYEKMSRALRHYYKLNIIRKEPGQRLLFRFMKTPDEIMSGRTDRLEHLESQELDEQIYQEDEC
Chain of ETV5 (P41161 whole entry): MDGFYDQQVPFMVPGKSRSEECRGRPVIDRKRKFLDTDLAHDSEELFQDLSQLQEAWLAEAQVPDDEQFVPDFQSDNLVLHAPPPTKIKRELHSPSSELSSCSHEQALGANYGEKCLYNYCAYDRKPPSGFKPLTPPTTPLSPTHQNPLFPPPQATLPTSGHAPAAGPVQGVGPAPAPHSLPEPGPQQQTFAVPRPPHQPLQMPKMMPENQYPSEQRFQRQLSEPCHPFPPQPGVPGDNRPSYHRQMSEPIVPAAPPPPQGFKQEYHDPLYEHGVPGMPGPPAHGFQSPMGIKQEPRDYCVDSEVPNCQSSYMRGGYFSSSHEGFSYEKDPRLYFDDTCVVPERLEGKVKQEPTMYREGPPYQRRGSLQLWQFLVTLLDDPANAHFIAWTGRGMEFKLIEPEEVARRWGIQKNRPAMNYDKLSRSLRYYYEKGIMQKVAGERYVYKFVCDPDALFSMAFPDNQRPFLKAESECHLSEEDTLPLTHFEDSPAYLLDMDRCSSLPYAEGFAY
Chain of CRX (O43186 whole entry): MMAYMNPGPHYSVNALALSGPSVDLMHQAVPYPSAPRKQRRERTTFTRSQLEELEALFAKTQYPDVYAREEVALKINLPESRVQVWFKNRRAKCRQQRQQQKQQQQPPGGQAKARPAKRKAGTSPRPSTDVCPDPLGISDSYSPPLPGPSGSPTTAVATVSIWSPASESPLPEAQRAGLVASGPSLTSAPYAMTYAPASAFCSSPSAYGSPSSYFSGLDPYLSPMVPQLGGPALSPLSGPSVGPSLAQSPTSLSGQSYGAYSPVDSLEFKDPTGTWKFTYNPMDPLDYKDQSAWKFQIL
Chain of ELF4 (Q99607 whole entry): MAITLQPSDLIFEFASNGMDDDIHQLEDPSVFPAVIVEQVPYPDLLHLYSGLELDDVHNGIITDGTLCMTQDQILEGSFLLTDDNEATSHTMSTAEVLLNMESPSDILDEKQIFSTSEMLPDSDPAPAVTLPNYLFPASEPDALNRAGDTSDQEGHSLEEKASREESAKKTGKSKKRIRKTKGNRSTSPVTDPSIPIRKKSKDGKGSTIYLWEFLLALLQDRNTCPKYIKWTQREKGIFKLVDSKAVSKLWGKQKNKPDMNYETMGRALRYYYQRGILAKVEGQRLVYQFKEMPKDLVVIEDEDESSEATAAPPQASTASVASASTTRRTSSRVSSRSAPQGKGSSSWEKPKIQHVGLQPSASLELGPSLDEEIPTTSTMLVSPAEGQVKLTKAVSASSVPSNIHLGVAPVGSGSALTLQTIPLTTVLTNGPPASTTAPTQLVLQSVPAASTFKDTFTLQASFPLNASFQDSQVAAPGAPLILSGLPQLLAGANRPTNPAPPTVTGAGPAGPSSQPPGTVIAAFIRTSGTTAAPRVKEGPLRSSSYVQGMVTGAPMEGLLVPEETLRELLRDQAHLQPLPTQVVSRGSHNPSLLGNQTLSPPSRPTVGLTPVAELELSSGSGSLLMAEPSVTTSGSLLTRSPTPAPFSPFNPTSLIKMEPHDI
Chain of ETV1 (P50549 whole entry): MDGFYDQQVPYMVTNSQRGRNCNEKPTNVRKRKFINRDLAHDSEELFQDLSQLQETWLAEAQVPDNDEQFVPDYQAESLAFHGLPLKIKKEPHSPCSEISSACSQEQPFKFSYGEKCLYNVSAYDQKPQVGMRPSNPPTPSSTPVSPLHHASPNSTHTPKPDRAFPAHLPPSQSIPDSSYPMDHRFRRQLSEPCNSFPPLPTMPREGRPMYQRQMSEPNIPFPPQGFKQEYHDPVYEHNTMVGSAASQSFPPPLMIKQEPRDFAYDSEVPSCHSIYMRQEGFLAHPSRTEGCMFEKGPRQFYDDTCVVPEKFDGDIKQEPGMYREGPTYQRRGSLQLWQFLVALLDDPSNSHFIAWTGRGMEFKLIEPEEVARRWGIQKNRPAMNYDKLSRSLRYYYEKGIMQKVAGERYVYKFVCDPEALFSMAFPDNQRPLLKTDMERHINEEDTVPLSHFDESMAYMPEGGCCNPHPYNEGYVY

| Sequence | binding signal (FEV) | binding signal (ETV5) | binding signal (SPIC) | binding signal (ELF4) | binding signal (ELK4) | binding signal (ETV2) | binding signal (ELF3) | binding signal (CRX) | binding signal (ETV1) | binding signal (ERF) | binding signal (ETV3L) | binding signal (ETS2) | binding signal (SPDEF) | binding signal (ETV7) | binding signal (ELF5) | binding signal (ETV3) | binding signal (ETV6) |
| --- | --- | --- | --- | --- | --- | --- | --- | --- | --- | --- | --- | --- | --- | --- | --- | --- | --- |
| TACCGC | 1.13 fold enrichment (6-mer frequency, TF over GST control) | 1.06 fold enrichment (6-mer frequency, TF over GST control) | 1.15 fold enrichment (6-mer frequency, TF over GST control) | 1.1 fold enrichment (6-mer frequency, TF over GST control) | 1.14 fold enrichment (6-mer frequency, TF over GST control) | 1.16 fold enrichment (6-mer frequency, TF over GST control) | 1.23 fold enrichment (6-mer frequency, TF over GST control) | 1.03 fold enrichment (6-mer frequency, TF over GST control) | 1.06 fold enrichment (6-mer frequency, TF over GST control) | 1.1 fold enrichment (6-mer frequency, TF over GST control) | 1.14 fold enrichment (6-mer frequency, TF over GST control) | 1.05 fold enrichment (6-mer frequency, TF over GST control) | 1.17 fold enrichment (6-mer frequency, TF over GST control) | 1.13 fold enrichment (6-mer frequency, TF over GST control) | 1.08 fold enrichment (6-mer frequency, TF over GST control) | 1.12 fold enrichment (6-mer frequency, TF over GST control) | 1.04 fold enrichment (6-mer frequency, TF over GST control) |
| AAGCGG | 1.12 fold enrichment (6-mer frequency, TF over GST control) | 1.27 fold enrichment (6-mer frequency, TF over GST control) | 1.31 fold enrichment (6-mer frequency, TF over GST control) | 1.01 fold enrichment (6-mer frequency, TF over GST control) | 1.14 fold enrichment (6-mer frequency, TF over GST control) | 1.19 fold enrichment (6-mer frequency, TF over GST control) | 1.17 fold enrichment (6-mer frequency, TF over GST control) | 1.11 fold enrichment (6-mer frequency, TF over GST control) | 1.1 fold enrichment (6-mer frequency, TF over GST control) | 1.08 fold enrichment (6-mer frequency, TF over GST control) | 1.17 fold enrichment (6-mer frequency, TF over GST control) | 1.13 fold enrichment (6-mer frequency, TF over GST control) | 1.08 fold enrichment (6-mer frequency, TF over GST control) | 1.16 fold enrichment (6-mer frequency, TF over GST control) | 1.13 fold enrichment (6-mer frequency, TF over GST control) | 1.15 fold enrichment (6-mer frequency, TF over GST control) | 1.23 fold enrichment (6-mer frequency, TF over GST control) |
